# In PubChem BioAssay (NCI):
# Compounds without any hit were thinned out: in the full panel of roughly 83,000, 20% have a hit.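 Method: cells in 96-well plates; compound added at one concentration; 48 h incubation; percent growth measured; values under 10 scored active.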 Unmarked numbers belong to inactive results. The source made the active and inactive calls.
# Experiments:
# Assay in all cases: NCI-60 one-dose screen, 48 h (100 = growth as untreated, 0 = no growth, -100 = all killed)
# Conditions in all cases: 10 µM unless noted
# DU-145 prostate = tested on: DU-145 prostate
# K-562 leukemia = tested on: K-562 leukemia
# MALME-3M melanoma = tested on: MALME-3M melanoma
# MDA-MB-231 breast = tested on: MDA-MB-231 breast
# RXF 393 renal = tested on: RXF 393 renal
# SF-268 CNS = tested on: SF-268 CNS
# SF-295 CNS = tested on: SF-295 CNS
# SF-539 CNS = tested on: SF-539 CNS
# UACC-257 melanoma = tested on: UACC-257 melanoma
# M14 melanoma = tested on: M14 melanoma
# HCT-15 colon = tested on: HCT-15 colon
# HT29 colon = tested on: HT29 colon
# SNB-75 CNS = tested on: SNB-75 CNS
# SNB-19 CNS = tested on: SNB-19 CNS
# U251 CNS = tested on: U251 CNS
# PC-3 prostate = tested on: PC-3 prostate
# SK-MEL-5 melanoma = tested on: SK-MEL-5 melanoma
# UACC-62 melanoma = tested on: UACC-62 melanoma
# LOX IMVI melanoma = tested on: LOX IMVI melanoma
# SK-MEL-28 melanoma = tested on: SK-MEL-28 melanoma
Structure (SMILES),growth (DU-145 prostate),growth (K-562 leukemia),growth (MALME-3M melanoma) [%],growth (MDA-MB-231 breast),growth (RXF 393 renal),growth (SF-268 CNS) [%],growth (SF-295 CNS),growth (SF-539 CNS),growth (UACC-257 melanoma) [%],growth (M14 melanoma),growth (HCT-15 colon) [%],growth (HT29 colon) [%],growth (SNB-75 CNS),growth (SNB-19 CNS) [%],growth (U251 CNS) [%],growth (PC-3 prostate) [%],growth (SK-MEL-5 melanoma),growth (UACC-62 melanoma) [%],growth (LOX IMVI melanoma),growth (SK-MEL-28 melanoma) [%]
C=CCOc1cccc(/C=C2\SC(=Nc3ccc(O)cc3)NC2=O)c1,5.29% (active),5.21% (active),58.3,-12.1% (active),-12.8% (active),19.3,7.15% (active),-38.1% (active),68.4,9.92% (active),10.1,11.7,-18.6% (active),30.9,13.1,13.9,-39% (active),34.7,8.94% (active),69.7
CS(=O)(=O)c1ccc(-c2nc3cc(Cl)ccc3n2CC(=O)N/N=C/c2ccc(Cl)cc2)cc1,70.1%,17%,46.6,48.9%,-25.1% (active),50.2,-36.9% (active),-3.48% (active),67.7,61.2%,72.6,36.2,42.1%,51.3,30.5,45.5,23.1%,56.2,30.7%,43.6
O=c1cc(-c2ccc(OCc3ccccc3)cc2)oc2c(I)c(OCc3ccccc3)cc(OCc3ccccc3)c12,105%,84.3%,107,110%,139%,99,99%,100%,95.9,95.6%,104,105,79.7%,104,90.1,94.7,85.1%,90.3,101%,107
CC(C)(C)Nc1c(-c2c3ccccc3cc3ccccc23)nc2ccccn12,92.7%,42%,80.6,80.7%,82.4%,82.9,69.7%,78.2%,75.5,70.3%,79.7,55.3,64%,74.1,68.2,37.9,84%,50.6,85.9%,82.2
CN(C)c1ccc(C#Cc2c(F)cccc2Cl)cc1,101%,95.5%,93.4,66.2%,112%,87.7,76.5%,94.6%,91.2,100%,78.4,73.7,75%,111,89.1,70.5,85.3%,87.6,81.3%,105
N#Cc1c(-c2ccccc2)nc(SCC2CO2)nc1N1CCOCC1 (stereo not given),87.5%,97.4%,25.7,71.4%,31.5%,69.7,9.14% (active),85.6%,69.2,84%,74.2,74,34.1%,60.9,75.3,36.1,84.9%,51.9,76.6%,64.7
CSc1ncc(C)c(Nc2ccc(Cl)cc2)n1,102%,94%,122,110%,114%,99.9,96%,118%,127,112%,99.3,96.4,90.4%,105,93,87.6,110%,99.4,107%,114
COc1cc2nc(Nc3ccc(F)cc3)nc(N)c2cc1OC,93.5%,77.8%,105,81.7%,54.5%,90,-2.33% (active),95.5%,102,107%,94.7,81,103%,92.6,94,84.1,90.5%,94,101%,105
